Measured values from ChEMBL document CHEMBL3988442, “University of Dundee, Small-Polar-MMV Screening Library” (2021).
For part of these data: Results with a measured potency or affinity are listed apart.

Experiments:
Set-up in all cases: scale not given: direction of the effect not stated beside the values
[1] = target: Protein translocase subunit SecA (Escherichia coli (strain K12)) (UniProt P10408); test: Assay to Identify E. coli SecA ATPase Inhibitors; assay type: functional; conditions: 30 µM
Chain of Protein translocase subunit SecA (Escherichia coli (strain K12)) (P10408 whole entry): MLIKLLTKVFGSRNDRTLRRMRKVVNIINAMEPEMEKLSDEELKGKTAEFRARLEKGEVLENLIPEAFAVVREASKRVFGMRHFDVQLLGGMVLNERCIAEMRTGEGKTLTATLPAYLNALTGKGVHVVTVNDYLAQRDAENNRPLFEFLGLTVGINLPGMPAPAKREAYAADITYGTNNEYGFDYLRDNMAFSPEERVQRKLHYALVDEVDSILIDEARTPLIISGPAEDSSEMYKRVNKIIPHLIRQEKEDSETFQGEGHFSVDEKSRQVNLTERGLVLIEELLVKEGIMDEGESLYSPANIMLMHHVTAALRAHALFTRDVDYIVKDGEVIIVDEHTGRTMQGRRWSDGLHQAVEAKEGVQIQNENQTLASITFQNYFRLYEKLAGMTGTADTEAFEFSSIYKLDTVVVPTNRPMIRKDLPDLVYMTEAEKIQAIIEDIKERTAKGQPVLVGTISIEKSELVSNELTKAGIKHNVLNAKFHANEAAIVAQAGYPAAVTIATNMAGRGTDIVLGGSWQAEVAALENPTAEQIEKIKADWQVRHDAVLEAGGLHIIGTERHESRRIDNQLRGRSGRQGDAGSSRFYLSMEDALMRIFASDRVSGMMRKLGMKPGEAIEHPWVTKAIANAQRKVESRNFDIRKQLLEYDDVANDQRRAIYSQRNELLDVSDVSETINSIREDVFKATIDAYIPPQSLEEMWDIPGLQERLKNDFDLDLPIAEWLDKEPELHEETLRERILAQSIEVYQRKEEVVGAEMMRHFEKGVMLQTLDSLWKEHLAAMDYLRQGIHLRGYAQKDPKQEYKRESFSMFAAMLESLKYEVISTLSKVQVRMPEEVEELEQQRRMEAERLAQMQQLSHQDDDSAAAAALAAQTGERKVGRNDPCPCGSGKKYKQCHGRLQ

[2] = target: T1, Ubiquitin-activating enzyme e1, putative (Leishmania donovani (strain BPK282A1)) (UniProt E9BSI1); test: Leishmania donovani Ubiquitin Activating Enzyme (LdE1); assay type: functional; conditions: 30 µM
T1 sequence (whole entry): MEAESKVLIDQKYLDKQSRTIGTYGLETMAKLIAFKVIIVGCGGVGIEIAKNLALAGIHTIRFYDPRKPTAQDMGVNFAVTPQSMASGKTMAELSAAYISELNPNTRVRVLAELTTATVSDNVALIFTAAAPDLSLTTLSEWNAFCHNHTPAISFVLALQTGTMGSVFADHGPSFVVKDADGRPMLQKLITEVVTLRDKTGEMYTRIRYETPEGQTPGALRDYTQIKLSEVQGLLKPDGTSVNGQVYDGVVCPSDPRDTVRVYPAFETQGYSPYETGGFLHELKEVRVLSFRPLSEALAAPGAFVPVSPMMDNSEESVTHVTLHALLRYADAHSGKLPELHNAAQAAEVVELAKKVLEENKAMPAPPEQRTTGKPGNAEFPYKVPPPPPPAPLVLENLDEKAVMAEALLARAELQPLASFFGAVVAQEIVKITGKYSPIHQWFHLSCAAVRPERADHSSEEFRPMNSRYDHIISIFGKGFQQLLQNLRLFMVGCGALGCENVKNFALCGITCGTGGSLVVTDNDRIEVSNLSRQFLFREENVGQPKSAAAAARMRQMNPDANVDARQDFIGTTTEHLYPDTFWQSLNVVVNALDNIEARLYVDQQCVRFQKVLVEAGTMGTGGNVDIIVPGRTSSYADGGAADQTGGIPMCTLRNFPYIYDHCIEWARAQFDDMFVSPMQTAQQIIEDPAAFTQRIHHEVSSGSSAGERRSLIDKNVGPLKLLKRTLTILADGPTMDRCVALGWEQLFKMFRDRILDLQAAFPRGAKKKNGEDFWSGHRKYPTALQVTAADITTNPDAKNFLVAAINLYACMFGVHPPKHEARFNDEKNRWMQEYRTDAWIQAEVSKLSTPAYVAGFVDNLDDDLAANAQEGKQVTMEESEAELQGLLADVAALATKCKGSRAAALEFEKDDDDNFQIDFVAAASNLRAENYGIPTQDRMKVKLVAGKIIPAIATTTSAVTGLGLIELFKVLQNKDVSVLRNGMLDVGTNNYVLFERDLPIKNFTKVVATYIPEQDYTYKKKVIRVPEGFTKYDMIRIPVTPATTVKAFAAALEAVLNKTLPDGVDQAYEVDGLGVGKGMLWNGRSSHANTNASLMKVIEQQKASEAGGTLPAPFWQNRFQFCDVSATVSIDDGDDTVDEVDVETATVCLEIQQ

[3] = target: AMP-activated protein kinase, AMPK (Homo sapiens) (UniProt P54646+O43741+P54619+Q9UGJ0+Q9Y478+Q13131+Q9UGI9); test: AMP-dependent Kinase enzyme assay. An in vitro enzyme assay that detects ADP turnover that is directly proportional to AMPK activity. This uses naive AMPK that is activated during the assay with MK-8722; assay type: functional; conditions: 30 µM
[4] = target: Sialic acid-binding Ig-like lectin 9 (Homo sapiens) (UniProt Q9Y336); test: Hs-Siglec9 ALPHAscreen SOP 20170721; conditions: 10 µM
Chain of Sialic acid-binding Ig-like lectin 9 (Homo sapiens) (Q9Y336 whole entry): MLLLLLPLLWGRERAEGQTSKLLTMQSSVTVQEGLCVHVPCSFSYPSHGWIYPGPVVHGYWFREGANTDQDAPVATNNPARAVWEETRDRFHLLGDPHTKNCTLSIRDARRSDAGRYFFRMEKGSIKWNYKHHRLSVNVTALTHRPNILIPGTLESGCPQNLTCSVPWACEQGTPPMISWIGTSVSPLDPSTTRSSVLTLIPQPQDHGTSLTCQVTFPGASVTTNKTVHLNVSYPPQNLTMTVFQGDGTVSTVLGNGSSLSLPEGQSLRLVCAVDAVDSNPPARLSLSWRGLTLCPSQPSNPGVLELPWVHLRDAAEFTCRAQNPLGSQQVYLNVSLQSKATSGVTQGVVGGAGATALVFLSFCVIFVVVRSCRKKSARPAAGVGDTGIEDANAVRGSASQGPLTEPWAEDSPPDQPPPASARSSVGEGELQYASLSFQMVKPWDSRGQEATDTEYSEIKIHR

[5] = test system: Trypanosoma cruzi; test: Trypanosoma cruzi phosphomannomutase and mannose-1-phosphate guanylyltransferase assay; assay type: functional; conditions: 10 µM
[6] = target: T2, Arginase-2, mitochondrial (Homo sapiens) (UniProt P78540); test: in vitro enzyme assay to detect the production of urea directly proportional to the activity of Arginase II; assay type: functional; conditions: 33.3 µM; note: in the data most compounds retested in dose-response had high values
T2 sequence (whole entry): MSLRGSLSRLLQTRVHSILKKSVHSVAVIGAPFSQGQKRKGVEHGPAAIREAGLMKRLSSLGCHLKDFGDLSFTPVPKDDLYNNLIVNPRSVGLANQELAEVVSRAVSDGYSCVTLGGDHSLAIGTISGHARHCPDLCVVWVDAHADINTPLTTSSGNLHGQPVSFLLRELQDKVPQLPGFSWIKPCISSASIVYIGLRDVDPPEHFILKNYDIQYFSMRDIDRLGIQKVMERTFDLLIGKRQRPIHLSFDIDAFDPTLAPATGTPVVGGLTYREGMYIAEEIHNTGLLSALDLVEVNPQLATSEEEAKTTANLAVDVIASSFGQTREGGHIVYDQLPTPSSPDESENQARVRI

[7] = target: T3, Proteasome subunit beta (Trypanosoma cruzi) (UniProt O96673); test: Trypanosoma cruzi proteasome chymotrypsin-like activity (TcProtChymo) assay.; note: in the data most compounds retested in dose-response had high values; assay type: functional; conditions: 9.37 µM
T3 sequence (whole entry): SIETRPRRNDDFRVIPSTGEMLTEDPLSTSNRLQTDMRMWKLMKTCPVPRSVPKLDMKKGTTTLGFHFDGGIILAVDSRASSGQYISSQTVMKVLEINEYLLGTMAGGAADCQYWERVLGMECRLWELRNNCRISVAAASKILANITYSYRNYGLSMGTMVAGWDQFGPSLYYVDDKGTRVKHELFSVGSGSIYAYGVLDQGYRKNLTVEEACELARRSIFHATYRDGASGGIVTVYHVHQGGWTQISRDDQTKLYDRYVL

[8] = organism: Homo sapiens; test: To identify inhibition of the IFN signalling (Jak-Stat) pathway via expression of an eGFP reporter gene under the control of an IFN-stimulated response element (ISRE) containing MxA promoter.; assay type: functional; conditions: 30 µM
[9] = target: T4, Tyrosyl-tRNA synthetase, putative (Trypanosoma cruzi (strain CL Brener)) (UniProt Q4DSP6); test: Trypanosoma cruzi tyrosyl tRNA synthetase (TcYRS) _High Tyrosine SOP; assay type: functional; conditions: 30 µM; note: in the data most compounds retested in dose-response had high values
T4 sequence (whole entry): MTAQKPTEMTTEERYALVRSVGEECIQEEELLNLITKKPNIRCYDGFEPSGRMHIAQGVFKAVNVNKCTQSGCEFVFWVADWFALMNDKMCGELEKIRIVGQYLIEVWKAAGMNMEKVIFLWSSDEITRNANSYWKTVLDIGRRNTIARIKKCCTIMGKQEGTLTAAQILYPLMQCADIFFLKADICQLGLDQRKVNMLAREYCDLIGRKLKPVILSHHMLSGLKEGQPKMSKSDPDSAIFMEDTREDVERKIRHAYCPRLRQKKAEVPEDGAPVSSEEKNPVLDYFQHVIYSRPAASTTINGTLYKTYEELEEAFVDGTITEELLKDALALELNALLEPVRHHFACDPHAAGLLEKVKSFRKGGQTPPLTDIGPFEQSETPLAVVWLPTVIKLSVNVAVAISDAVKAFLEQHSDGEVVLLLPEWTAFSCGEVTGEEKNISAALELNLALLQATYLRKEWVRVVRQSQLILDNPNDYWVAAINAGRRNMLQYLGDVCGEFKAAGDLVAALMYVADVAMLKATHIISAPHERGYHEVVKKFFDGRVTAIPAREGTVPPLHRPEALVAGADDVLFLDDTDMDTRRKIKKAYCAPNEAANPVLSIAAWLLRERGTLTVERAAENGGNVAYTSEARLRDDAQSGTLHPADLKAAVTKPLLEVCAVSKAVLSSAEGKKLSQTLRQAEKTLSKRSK

[10] = target: T4, Tyrosyl-tRNA synthetase, putative (Trypanosoma cruzi (strain CL Brener)); test: Trypanosoma cruzi tyrosyl tRNA synthetase (TcYRS) SOP; assay type: functional; conditions: 30 µM
[11] = target: Chromo domain-containing protein 1 (Saccharomyces cerevisiae (strain ATCC 204508 / S288c) (Baker's yeast)) (UniProt P32657); test: ScCHD-1 Enzyme Inhibition Assay; assay type: functional; conditions: 30 µM; note: in the data most compounds retested in dose-response had high values
Chain of Chromo domain-containing protein 1 (Saccharomyces cerevisiae (strain ATCC 204508 / S288c) (Baker's yeast)) (P32657 whole entry, the tested form may be a part): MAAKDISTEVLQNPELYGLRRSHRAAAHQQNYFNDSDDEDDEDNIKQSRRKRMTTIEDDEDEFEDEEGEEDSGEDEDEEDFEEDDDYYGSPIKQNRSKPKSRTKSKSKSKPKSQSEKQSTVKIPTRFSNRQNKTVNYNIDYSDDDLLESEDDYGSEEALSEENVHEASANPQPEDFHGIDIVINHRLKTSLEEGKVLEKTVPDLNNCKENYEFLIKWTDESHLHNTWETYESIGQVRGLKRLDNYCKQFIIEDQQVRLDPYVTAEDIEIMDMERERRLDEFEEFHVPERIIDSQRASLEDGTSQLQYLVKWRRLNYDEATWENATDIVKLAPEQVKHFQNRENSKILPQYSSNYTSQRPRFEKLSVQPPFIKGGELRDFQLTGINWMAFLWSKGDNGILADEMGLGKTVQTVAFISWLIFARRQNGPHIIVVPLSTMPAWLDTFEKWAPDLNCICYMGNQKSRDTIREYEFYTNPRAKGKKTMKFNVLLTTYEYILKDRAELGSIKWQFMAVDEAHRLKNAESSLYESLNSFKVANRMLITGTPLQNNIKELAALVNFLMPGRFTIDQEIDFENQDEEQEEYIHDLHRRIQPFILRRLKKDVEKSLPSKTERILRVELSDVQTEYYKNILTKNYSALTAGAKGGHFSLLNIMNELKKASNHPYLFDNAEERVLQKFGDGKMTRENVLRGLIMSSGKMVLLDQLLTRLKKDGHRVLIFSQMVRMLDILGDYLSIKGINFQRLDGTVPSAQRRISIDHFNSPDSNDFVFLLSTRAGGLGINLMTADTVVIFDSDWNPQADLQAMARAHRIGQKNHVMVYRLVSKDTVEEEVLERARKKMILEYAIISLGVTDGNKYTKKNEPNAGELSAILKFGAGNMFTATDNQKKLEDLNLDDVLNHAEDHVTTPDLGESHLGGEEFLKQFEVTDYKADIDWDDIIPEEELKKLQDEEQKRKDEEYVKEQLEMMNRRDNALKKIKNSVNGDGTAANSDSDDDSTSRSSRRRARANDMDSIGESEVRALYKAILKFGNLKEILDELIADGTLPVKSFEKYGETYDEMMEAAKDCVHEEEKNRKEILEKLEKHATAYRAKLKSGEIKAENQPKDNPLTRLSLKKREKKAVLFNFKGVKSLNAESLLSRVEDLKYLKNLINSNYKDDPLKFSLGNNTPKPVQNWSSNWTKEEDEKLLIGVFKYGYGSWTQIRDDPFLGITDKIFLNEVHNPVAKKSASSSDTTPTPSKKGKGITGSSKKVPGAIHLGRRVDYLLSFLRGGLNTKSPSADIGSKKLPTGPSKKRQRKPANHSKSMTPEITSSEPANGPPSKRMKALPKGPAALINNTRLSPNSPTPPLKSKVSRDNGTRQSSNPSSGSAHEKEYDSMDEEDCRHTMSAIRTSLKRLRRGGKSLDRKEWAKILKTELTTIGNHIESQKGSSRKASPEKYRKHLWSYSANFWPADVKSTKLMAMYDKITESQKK

SMILES	Percent Effect [1] [%]	Percent Effect [2] [%]	Percent Effect [3] [%]	Percent Effect [4] [%]	Percent Effect [5] [%]	Percent Effect [6] [%]	Percent Effect [7] [%]	Percent Effect [8] [%]	Percent Effect [9] [%]	Percent Effect [10] [%]	Percent Effect [11] [%]
Cc1cn2nc(N3CCCC3Cn3nc(C)cc3C)sc2n1 (stereo unspecified)	-2.86	6.33	3.5	0.585	1.74	-0.645	9.43	19.6	4.17	7.59	-20
COc1ccc(-c2nc(CN3CCCC3Cn3cccn3)no2)cc1 (stereo unspecified)	-6.58	7.79	-5.32	11.9	8.99	-6.41	9.12	12.7	5.83	21.9	-11.9
CC(=O)NC1CCCN(C(=O)NCc2ccc(-c3ccn[nH]3)cc2)C1 (stereo unspecified)	-4.57	21.1	2.99	-2.61	3.83	0	12.4	-12.3	8.37	23.5	-8.05
CCNC(=O)N1CCN(Cc2nc3ccccc3[nH]2)[C@@H]2CS(=O)(=O)C[C@@H]21	-3.35	5.41	-2.19	-3.56	-4.2	2.23	15.2	1.54	4.3	11.1	-3.76
O=C(c1ccsc1)N1CCc2c(COCc3ccncc3)cncc2C1	0.395	-8.22	0.499	1.44	-0.397	1.2	10	3.9	3.12	3.7	-0.158
CCc1ccc(S(=O)(=O)Nc2cn(C)cc(Br)c2=O)cc1	-3.35	5.41	-3.87	18.4	4.25	-0.952	11.6	6.27	2.65	12.2	-5.04
c1cnc2c(c1)cc(C1CCOCC1)n2CCN1CCOCC1	-3.29	14.9	13.1	-5.49	0.79	-1.62	12.5	4.82	3.23	11.7	-12.6
Cc1ccc(C(=O)NC(CN2CCCC2=O)c2ccccc2)c(=O)[nH]1 (stereo unspecified)	-4.18	21.9	-6.93	17.4	5.88	29.6	9.23	2.33	5.38	15	-5.93
Nc1nccc(N2CCC(Cc3ccccc3Cl)(C(=O)O)CC2)n1	-1.91	16.2	-3.46	22.5	6.56	9.52	18.1	-0.891	5.82	21.9	-7.9
CCC(O)CN1CCN(C(=O)c2cccn2Cc2ccccc2)CC1 (stereo unspecified)	-7.42	10.1	-1.72	3.91	-5.95	-0.38	-3.69	20.8	0.493	11.4	-3.89
CCO[C@@H]1CCN(C(=O)c2cscn2)[C@@H]1Cc1cnn(C)c1	-1.12	0	9.65	4.98	-5.12	2.1	-1.15	1.8	2.13	3.85	1.69
CC(C)c1ncc2c(n1)CN(Cc1nc(-c3ccoc3)no1)CC2	-2.65	10.8	-16.9	5.18	0.0929	-0.185	6.46	12.5	9.9	3.66	11.7
CN1C[C@H]2CCN(C(=O)NC3CCCC3)CC[C@H]2S1(=O)=O	1.67	-4	10.5	-0.732	-5.7	29.4	4.62	-1.7	1.06	-2.56	-5.65
Cc1ncccc1O[C@H]1CCN(C(=O)c2cccs2)CC[C@@H]1O	-1.97	-9.46	7.91	0.722	-2.17	-2.09	2.03	4.21	1.07	-1.3	-0.631
COC(=O)c1sccc1NC(=O)C1CCCN1C(=O)c1ccco1 (stereo unspecified)	-0.782	-15.3	13.2	-14.9	-8.84	-3.53	20.4	1.28	-3.16	2.56	-2.51
COCCO[C@H]1CCN(C(=O)c2ccc[nH]2)[C@H]1Cc1ccncc1	-5.53	0	12.9	1.19	-3.74	-2.1	2.73	-2.22	3.19	6.41	0.525
Cc1cccc(CS(=O)(=O)CC(=O)NCCCOC(C)C)c1	-4.74	18.2	-13.1	5.88	9.74	3.92	4.05	23.9	7.77	24.4	-10.7
CS(=O)(=O)NCC1CCCN(C(=O)Nc2ccccc2Cl)C1 (stereo unspecified)	-1.65	13.2	8.6	0.518	1.66	-5.92	15.2	29.4	7.45	18.2	-7.52
CCS(=O)(=O)N1CC[C@H](OC)[C@@H]1Cc1ccncc1	-2.5	13.5	-1.61	-11.3	-4.59	-9.87	15.3	7.61	0	7.69	-5.24
CN(C)C(=O)[C@@H]1C[C@@H]2CCN(Cc3nccs3)C[C@@H]2O1	-4.02	2.7	4.31	-1.06	-3.62	-3.5	21.8	-10.8	4.32	7.69	3.4
OC(COCc1ccc(Cl)cc1)CN1CCC(c2ccn[nH]2)CC1 (stereo unspecified)	-3.72	20.2	-9.18	-2.48	7.27	-3.04	3.03	-5.57	5.42	26.6	-7.16
